These results are taken from ChEMBL document CHEMBL1201862, “PubChem BioAssay data set” (2004).

Among all 57,000 sequences or so, about 4,300 (7.5%) were called active. No stated cut-off is given here; in the data, active = GI50 up to about 1.1 µM and inactive = higher. Not all results are given here. Measured potencies and affinities stand elsewhere.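 Where inhibition never reached the appropriate level, the endpoint shown equals the highest concentration tested. Otherwise, values were interpolated linearly from a five-concentration, 48-hour dose response in 96-well plates. GI50 = concentration required for 50% inhibition of growth.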

This assay has as its system HT-29. The experiment in a line: NCI tumour cell line growth inhibition, 48 h.
Take “cis-Bis[[(trimethylsilyl)methyl]amino]tetrachloroplatinum(IV), CHEMBL2146191”: the GI50 was found to be 4.11 µM. As for “[Bis(aminomethyl)pentamethylenesilane]tetrachloropaltinum(IV), CHEMBL2146204”, the figure is 1.57 µM; as for “[Bis(aminomethyl)tetramethylenesilane]tetrachloropaltinum(IV), CHEMBL2146189”, 4.9 µM; as for “[Bis(aminomethyl)pentamethylenesilane]dichloropaltinum(II), CHEMBL2146202”, 3.19 µM. To CISPLATIN, CHEMBL11359 belongs 7.93 µM; to “[Bis(aminomethyl)dimethylsilane]dichloroplatinum (II), CHEMBL2146201”, 18.1 µM. As for “[Bis(aminomethyl)dimethylsilane]tetrachloroplatinum(IV), CHEMBL2146190”, the figure is 5.28 µM. “[Bis(aminomethyl)ethylmethylsilane]tetrachloroplatinum(IV), CHEMBL2146192”: the GI50 came out at 1.57 µM. To “mu-(1,7-nanodiamine-N,N')bis-(cis-aminedichloroplatimum (II)), CHEMBL2146215” belongs 42.7 µM. As for “[Bis(aminomethyl)tetramethylenesilane]dichloropaltinum(II), CHEMBL2146205”, the figure is 16.2 µM; as for “[Bis(aminomethyl)diethylsilane]tetrachloroplatinum(IV), CHEMBL2146203”, 2.06 µM.
